Compounds with a hit are over-represented: about 7.4% of the library has one in this group of screens.
Rab9 promoter act = qHTS Assay for Rab9 Promoter Activators; Huh7 Rab9 promoter-luciferase reporter, luminescence, 24 h; Potency, µM (highest dose often 9.22 µM), inactives show at the highest dose activation, negative = inhibition, most hits filed as activators; 320,000 tested, 2.8% active; AID 485297, 2010; also: % of control where 0% means no effect; nearly all actives have a fitted effect of over 60% in size
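Huh7 cells stably carrying Rab9 promoter–luciferase reporter, plated 1500 cells/well, compound added after 2 h and incubated 24 h at 37 °C; luciferase luminescence then read after 10 min with detection reagent.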
ELG1 genotox = qHTS screen for small molecules that induce genotoxicity in human embryonic kidney (HEK293T) cells expressing luciferase-tagged ELG1; HEK293T ELG1-luciferase reporter, luminescence, 16 h; Potency, µM (titrated, usually from 46 µM), for the others: top-dose activity change, positive = activation, actives largely listed as activators; 330,000 tested, 1.3% active; AID 504466, 2011; also: % of control where 0% means no effect; nearly all actives have a fitted effect of over 60% in size
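Quantitative HTS format in 1536-well plates. HEK293T ELG1-luciferase reporter cells receive test compound and are incubated 16 hr at 37 °C, 5% CO2; ONE-Glo added, 30 min room temperature, then luminescence read.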
NPC1 promoter act = qHTS Assay for NPC1 Promoter Activators | 320,000 tested, 2.4% active | Potency, µM (doses to about 9.22 µM), without a hit: at the top dose activation, most hits filed as activators | Huh7 NPC1 promoter luciferase reporter, 24 h; also: % of control where 0% means no effect; nearly all actives have a fitted effect of over 60% in size
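Stable NPC1-promoter luciferase Huh7 line; cpd (DMSO) 24 h, 37 °C, 5% CO2; Amplite luciferase reagent 10 min RT; luminescence readout. qHTS format.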
FLuc modulator = qHTS profiling assay for firefly luciferase inhibitor/activator using purifed enzyme and Km concentrations of substrates (counterscreen for miR-21 project). Luciferin 4-monooxygenase (Photinus pyralis), P08659. purified FLuc, Km substrates, luminescence inhibition. Potency, µM (top dose mostly 57.5 µM), inactives show at the top dose activity change, negative = inhibition, most hits filed as inhibitors. 360,000 tested, 6.9% active;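 also: plate controls were vehicle for no effect and reference inhibitor for full effect; nearly all actives have a fitted effect of over 55% in size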
Target sequence (P08659 whole entry, looked up): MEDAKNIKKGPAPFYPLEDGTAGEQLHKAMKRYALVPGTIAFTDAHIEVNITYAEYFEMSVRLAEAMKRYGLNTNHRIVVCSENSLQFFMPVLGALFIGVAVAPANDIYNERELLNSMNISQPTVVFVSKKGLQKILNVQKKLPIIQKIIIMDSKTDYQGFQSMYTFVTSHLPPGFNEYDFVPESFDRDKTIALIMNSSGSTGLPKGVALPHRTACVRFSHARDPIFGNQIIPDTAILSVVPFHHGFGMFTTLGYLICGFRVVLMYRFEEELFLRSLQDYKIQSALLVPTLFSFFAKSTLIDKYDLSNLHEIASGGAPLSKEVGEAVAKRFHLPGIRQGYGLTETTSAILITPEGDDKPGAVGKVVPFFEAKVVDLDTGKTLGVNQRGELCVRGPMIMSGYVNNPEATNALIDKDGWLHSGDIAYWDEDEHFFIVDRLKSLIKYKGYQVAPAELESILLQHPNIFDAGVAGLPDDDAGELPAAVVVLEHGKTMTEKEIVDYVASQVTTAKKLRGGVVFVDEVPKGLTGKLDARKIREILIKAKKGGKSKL
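Biochemical qHTS of compounds, final roughly 60 µM downward over six points, against 10 nM purified firefly luciferase using Km concentrations of substrates (10 uM D-luciferin, 10 uM ATP) in Tris acetate pH 7.5 buffer; luminescence output.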
SMN2 splice up = qHTS Assay for Enhancers of SMN2 Splice Variant Expression; HEK293 SMN2-luciferase splicing reporter, luminescence, 30-36 h; Potency, µM (highest dose often 46.1 µM), without a hit: at the highest dose activity change, positive = activation, hits mostly activators; AID 1458, 2008; 210,000 tested, 2.8% active; also: % of control where 0% means no effect; nearly all actives have a fitted effect of over 55% in size
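HEK293 cells carry an SMN2 […]–luciferase reporter in which exon 7 inclusion puts luciferase in frame. Cells were plated 10-12 h before compound addition, then incubated 30-36 h at 37C. ONE-Glo luminescence was read; sodium butyrate at 4.5 mM final served as control.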
Numbers without * were called inactive. Calls follow the shape of the dose curve; as a rule, active = well fitted curve in the direction sought with a large enough effect; inconclusive = small, poorly fitted or top-dose-only effect, or another doubt; inactive = no such curve, though single readings can be large; an effect the other way counts as inactive or inconclusive. Potency is read from the fitted curve at half-maximal effect.

For CC(C)N(C(=O)CSc1nnc(NC(=O)c2ccco2)s1)C(C)C the results were Rab9 promoter act -4%, ELG1 genotox 0%, NPC1 promoter act -4%, FLuc modulator -18% and SMN2 splice up -5%.
`COc1cc(OC)c(NC(=O)Cn2c(=O)oc3cc(S(=O)(=O)N4CCCC4)ccc32)cc1Cl` gave FLuc modulator -11%.
`COC(=O)c1sc(-c2ccc(Cl)cc2)cc1NC(=O)COCC(=O)O` gave Rab9 promoter act 3%, ELG1 genotox 5%, NPC1 promoter act 3% and FLuc modulator inconclusive.
Screening CCOC(=O)N1CCC(NC(=O)CS(=O)Cc2nc(-c3ccccc3C)oc2C)CC1 (stereo unspecified) returned Rab9 promoter act -8%, ELG1 genotox -8%, NPC1 promoter act 0% and FLuc modulator 1%.
Screening O=C(Nc1nc2ccc([N+](=O)[O-])cc2s1)c1ccco1 returned Rab9 promoter act 0.79µM*, ELG1 genotox -10%, NPC1 promoter act 1.6µM*, FLuc modulator 2.1µM* and SMN2 splice up 3.5µM*.
`CCc1ccc(N2CCn3c2nc2c3c(=O)n(Cc3ccc(F)cc3)c(=O)n2C)cc1` gave FLuc modulator 9.5µM*.
Nc1c(-c2nc(-c3ccc4c(c3)OCO4)cs2)c2ccccn2c1C(=O)c1ccccc1 was read as FLuc modulator -11% and SMN2 splice up 18%.
CCn1cc(C(=O)NCCOC)c(=O)c2cc(S(=O)(=O)N3CCOCC3)ccc21 was read as FLuc modulator -1% and SMN2 splice up -6%.
Screening O=C(NNC(=O)c1ccc(NC(=O)C2CC2)cc1)c1ccc(F)cc1 returned Rab9 promoter act -1%, ELG1 genotox 11%, NPC1 promoter act 1% and FLuc modulator 2%.
For Cc1ccc(C(=O)N/N=C\C2CC=CCC2)cc1[N+](=O)[O-] (stereo unspecified) the results were Rab9 promoter act -8%, ELG1 genotox 3%, NPC1 promoter act 1% and FLuc modulator -19%.
Screening Cn1c(CNC(=O)c2ccc3c(c2)OCO3)nnc1SCC(=O)Nc1ccc(F)cc1 returned Rab9 promoter act -3%, ELG1 genotox 5%, NPC1 promoter act 2% and FLuc modulator inconclusive.
Screening Cc1ccccc1-c1ncnn1-c1sc2c(c1C#N)CCCCC2 returned FLuc modulator 0.34µM* and SMN2 splice up -9%.
For O=C(NCCc1nc2ccccc2[nH]1)c1cccc(Br)c1 the results were Rab9 promoter act -4%, ELG1 genotox 0%, NPC1 promoter act 0%, FLuc modulator 6% and SMN2 splice up -12%.
Screening Clc1ncnc2c1oc1ccccc12 returned Rab9 promoter act -1%, ELG1 genotox inconclusive, NPC1 promoter act 1%, FLuc modulator 9.5µM* and SMN2 splice up 13µM*.
For COC(=O)c1cccc(NC(=O)c2nn(C(C)C)c(=O)c3ccccc23)c1 the results were Rab9 promoter act -1%, ELG1 genotox 9%, NPC1 promoter act 18%, FLuc modulator -1% and SMN2 splice up -12%.
`O=C(NCCNC(=O)c1ccc(Br)o1)c1ccc(Br)o1` gave Rab9 promoter act 9%, ELG1 genotox -1%, NPC1 promoter act 1% and FLuc modulator 3%.
Screening O=C(/C=N/NC(=O)c1ccccc1Br)c1ccccc1 returned Rab9 promoter act 20%, ELG1 genotox 6%, NPC1 promoter act 7%, FLuc modulator 9.5µM* and SMN2 splice up 7%.
Screening Cn1cnnc1SCC(=O)Nc1ccc2nc(SCc3ccccc3)sc2c1 returned Rab9 promoter act inconclusive, ELG1 genotox inconclusive, NPC1 promoter act 3.5µM*, FLuc modulator 11µM* and SMN2 splice up -9%.
Screening CCOc1ccc2nc(NC(=O)c3ccc(OCC4CCCO4)cc3)sc2c1 (stereo unspecified) returned Rab9 promoter act 16%, ELG1 genotox -1%, NPC1 promoter act 27%, FLuc modulator 2.7µM* and SMN2 splice up inconclusive.
Cc1csc(NC(=O)c2ccccc2O)n1 was read as Rab9 promoter act inconclusive, ELG1 genotox inconclusive, NPC1 promoter act inconclusive, FLuc modulator 12µM* and SMN2 splice up 2%.
CN(C)c1ccc(N=C/C=C2/N(C)c3ccccc3C2(C)C)cc1 was read as Rab9 promoter act 20%, ELG1 genotox 4%, NPC1 promoter act 12%, FLuc modulator 15µM* and SMN2 splice up -6%.
O=C(Cc1ccc(F)cc1)Nc1cccc(-c2cn3c(n2)SCC3)c1 was read as Rab9 promoter act 0%, ELG1 genotox 0%, NPC1 promoter act 0%, FLuc modulator inconclusive and SMN2 splice up -46%.
O=C1c2ccccc2C(=O)N1CSc1nnc(Nc2ccccc2F)s1 was read as Rab9 promoter act 9%, ELG1 genotox 14%, NPC1 promoter act 4%, FLuc modulator 2% and SMN2 splice up 6.3µM*.
Oc1ccc(/C=N\Nc2nncc(-c3ccccc3)n2)cc1 was read as Rab9 promoter act -8%, ELG1 genotox inconclusive, NPC1 promoter act -6% and FLuc modulator inconclusive.
Screening CCOc1ccc(N=CC2=C(O)CC(C)(C)CC2=O)cc1 returned Rab9 promoter act -2%, ELG1 genotox inconclusive, NPC1 promoter act -2%, FLuc modulator 24µM* and SMN2 splice up -10%.
For O=C(CSc1nncn1-c1ccccc1)NC1CCCCC1 the results were Rab9 promoter act 14%, ELG1 genotox -1%, NPC1 promoter act -1%, FLuc modulator 3% and SMN2 splice up -6%.
CC(C)C(=O)Nc1ccc(-c2nnc(-c3ccccc3)o2)cc1 was read as Rab9 promoter act 0.32µM*, ELG1 genotox inconclusive, NPC1 promoter act 0.32µM* and FLuc modulator 2.4µM*.
`Cc1cccc(C(=O)Nc2ccc(-c3nc4cc(C(C)C)ccc4o3)cc2)c1` gave FLuc modulator inconclusive and SMN2 splice up -3%.
Cc1ccc2c(c1)c1c(c(=O)n(-c3ccccc3C)c(=O)n1CC(=O)NCc1ccccc1)n2C was read as FLuc modulator -2%.
Screening O=C(Nc1ccncc1)C1COc2ccccc2O1 (stereo unspecified) returned Rab9 promoter act -5%, ELG1 genotox -4%, NPC1 promoter act 1% and FLuc modulator -3%.
CC(C)n1nnnc1SCC(=O)c1ccc2c(c1)OCCO2 was read as Rab9 promoter act 3.5µM*, ELG1 genotox 11%, NPC1 promoter act 3.5µM*, FLuc modulator 4.8µM* and SMN2 splice up -9%.
`COC(=O)c1sc2nc(-c3ccco3)ccc2c1N` gave Rab9 promoter act 1.1µM*, ELG1 genotox inconclusive, NPC1 promoter act 1.4µM*, FLuc modulator 0.38µM* and SMN2 splice up 6.3µM*.
For CN(C(=O)CSc1nnc(Nc2ccccc2F)s1)C1CCS(=O)(=O)C1 (stereo unspecified) the results were ELG1 genotox 2%.
